Reference: the supplement of paper PMC10646978
± gives the standard deviation.

What was measured:
Conditions in all cases: modulator concentration 10 µM
[1] = test system: RAW-Dual (murine macrophage reporter line); assay: NF-kB reporter (SEAP) activity fold change vs agonist alone; higher = enhanced NF-kB activity
In short: (§1)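 Overnight stimulation with a PRR agonist followed pre-incubation for 1 hour at 37 °C with compound at 10 μM final. This was done in RAW-Dual murine macrophage reporter cells seeded at 50 000 per well in 384-well plates. NF-κB (SEAP, QUANTI-Blue absorbance at 620 nm) and IRF (Lucia luciferase, QUANTI-Luc luminescence) were read from the supernatant. Each reporter's fold change relative to the mean agonist-only control on the same plate was averaged over replicate plates.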

[2] = test system: RAW-Dual (murine macrophage reporter line); assay: IRF reporter (Lucia luciferase) activity fold change vs agonist alone; higher = enhanced IRF activity
In short: as §1

[3] = test system: RAW-Dual (murine macrophage reporter line); assay: viability score (confluency relative to resting cells, overnight) (fraction); higher = more viable, active = viable (0.7 or more)
In short: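 A compound met the cutoff when both of two confluency masks exceeded 70% of resting cells. Those masks were made with IncuCyte software from IncuCyte images of RAW-Dual macrophages treated overnight at 10 μM final. This is the basis of the viability score, which is confluency relative to resting cells.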

[4] = agonist: CpG ODN 1826 0.5 ug/mL

Structure (SMILES)	NF-kB reporter [1, 4]	NF-kB reporter ([1]; agonist: LPS 0.1 ug/mL)	NF-kB reporter ([1]; agonist: MPLA […])	IRF reporter ([2]; agonist: 3'3'-cGAMP 10 ug/mL)	IRF reporter ([2]; agonist: LPS 0.1 ug/mL)	IRF reporter ([2]; agonist: MPLA […])	viability score [3]
C[C@@H](Oc1cc(-c2cnn(C3CCNCC3)c2)cnc1N)c1c(Cl)ccc(F)c1Cl	0.149 ± 0.026	0.423 ± 0.2	1.47 ± 0.12	0.0546 ± 0.0028	0.165 ± 0.074	0.128 ± 0.02	0.0221 (inactive)
CC(NC(=O)C1CCN(S(=O)(=O)N2CCCC2)CC1)c1ccc(F)cc1 (stereo not drawn)	1.08 ± 0.054	1.05 ± 0.082	0.928 ± 0.041	0.953 ± 0.051	1.25 ± 0.085	1.09 ± 0.15	0.992 (active)
COC(=O)C1=C(C)NC(C)=C(C(=O)OC(C)(C)CN(C)CCC(c2ccccc2)c2ccccc2)C1c1cccc([N+](=O)[O-])c1.Cl (stereo not drawn)	0.167 ± 0.023	0.807 ± 0.17	1.98 ± 1	0.132 ± 0.0065	1.69 ± 0.37	2.85 ± 0.23	0.96 (active)
O=C(NCC(O)(c1ccccc1)C(F)(F)F)c1ccc(Br)o1 (stereo not drawn)	0.943 ± 0.054	0.86 ± 0.12	0.929 ± 0.036	0.858 ± 0.038	1.04 ± 0.065	1.05 ± 0.15	0.948 (active)
CN(C)S(=O)(=O)N1CCC(CNC(=O)NC2CCCC2)CC1	0.963 ± 0.098	1.09 ± 0.098	0.818 ± 0.11	0.958 ± 0.1	1.04 ± 0.062	0.874 ± 0.31	1 (active)
O=C(O)CCCNCP(=O)(O)CCc1ccccc1	0.97 ± 0.099	0.91 ± 0.093	0.881 ± 0.083	0.964 ± 0.048	0.989 ± 0.14	0.963 ± 0.19	1.03 (active)
CCc1cc2c(-c3ccccc3)cc(=O)oc2cc1OC(C)=O	0.702 ± 0.12	1.09 ± 0.088	0.886 ± 0.085	0.974 ± 0.069	1.07 ± 0.3	1.07 ± 0.21	1 (active)
Cc1ccc(N2C(=O)C(=Cc3cccc([N+](=O)[O-])c3)SC2=S)cc1	0.957 ± 0.088	0.944 ± 0.08	0.949 ± 0.11	0.623 ± 0.035	1.26 ± 0.19	1.38 ± 0.29	0.996 (active)
O=c1ccc2ccc(OCCCCN3CCN(c4cccc5sccc45)CC3)cc2[nH]1	0.31 ± 0.016	0.917 ± 0.073	1.16 ± 0.14	1.05 ± 0.096	1.35 ± 0.25	1.15 ± 0.34	0.27 (inactive)
OCC(O)CN1CCN(c2ccccc2)CC1 (stereo not drawn)	1.06 ± 0.091	1.03 ± 0.12	1.02 ± 0.039	1.03 ± 0.064	0.991 ± 0.11	0.982 ± 0.17	0.996 (active)
O=C(Nc1ccon1)C1CN(C(=O)COc2ccccc2F)C1	1.08 ± 0.18	1.07 ± 0.14	1.04 ± 0.1	1.06 ± 0.042	1.25 ± 0.24	1.33 ± 0.2	0.992 (active)
Cn1ccnc1Sc1nc(Nc2cccc(Cl)c2)nc(N2CCOCC2)n1	0.519 ± 0.045	1.03 ± 0.12	1.21 ± 0.13	0.474 ± 0.019	1.24 ± 0.14	1.09 ± 0.23	1.01 (active)
CCOc1ccc2oc(-c3ccccc3)c(C(=O)N3CCN(C)CC3)c2c1	1.03 ± 0.052	1.09 ± 0.087	1.03 ± 0.05	1.05 ± 0.053	1.15 ± 0.13	1.26 ± 0.31	0.966 (active)
COc1cccc(N2CC(C(=O)NC3CCN(c4nccn5c(C)nnc45)CC3)CC2=O)c1 (stereo not drawn)	1.03 ± 0.051	1.06 ± 0.092	0.955 ± 0.088	0.968 ± 0.049	1.17 ± 0.073	1.08 ± 0.11	1.01 (active)
O=C(NC(Cc1cc(=O)[nH]c2ccccc12)C(=O)O)c1ccc(Cl)cc1 (stereo not drawn)	1.4 ± 0.19	1.19 ± 0.21	0.968 ± 0.055	0.918 ± 0.03	1.32 ± 0.16	1.09 ± 0.16	0.992 (active)
COc1cccc2cc(C(=O)NCc3nn(C4CCCC4)c(=O)c4ccccc34)oc12	0.976 ± 0.053	1.1 ± 0.086	0.846 ± 0.096	0.827 ± 0.062	1.2 ± 0.24	0.848 ± 0.39	1.02 (active)
Cc1cc(OC2CN(C(=O)CSCc3ccccc3)C2)cc(=O)n1C1CC1	1.12 ± 0.056	1.07 ± 0.085	0.994 ± 0.05	0.658 ± 0.034	0.986 ± 0.086	1.11 ± 0.31	1 (active)
CCN(CC)CCNC(=O)c1ccc(N)cc1.Cl	0.962 ± 0.14	0.935 ± 0.4	0.887 ± 0.052	0.952 ± 0.029	1.29 ± 0.3	1.29 ± 0.097	0.993 (active)
C#CCCCCCCCCCCCC(=O)CC(O)COC(C)=O (stereo not drawn)	0.822 ± 0.073	0.338 ± 0.034	0.808 ± 0.022	0.176 ± 0.019	0.878 ± 0.098	0.81 ± 0.15	0.849 (active)
CC(C)(O)C#Cc1ccccn1	0.931 ± 0.052	0.93 ± 0.14	0.909 ± 0.072	0.916 ± 0.05	1.11 ± 0.096	1.08 ± 0.29	1.01 (active)
CNC1CCCN(c2c(F)cc3c(=O)c(C(=O)O)cn(C4CC4)c3c2OC)C1 (stereo not drawn)	0.783 ± 0.095	0.821 ± 0.04	1.12 ± 0.16	1.02 ± 0.048	1.35 ± 0.094	1.43 ± 0.14	0.999 (active)
CCOC(=O)C1=C(C)NC(=S)NC1c1cccc(C)c1 (stereo not drawn)	0.93 ± 0.097	1.09 ± 0.097	1.05 ± 0.037	0.712 ± 0.17	0.944 ± 0.045	0.835 ± 0.057	0.975 (active)
CC(CN1c2ccccc2Sc2cccnc21)N(C)C.Cl (stereo not drawn)	0.968 ± 0.075	0.926 ± 0.11	1.07 ± 0.042	1.03 ± 0.099	0.935 ± 0.14	0.921 ± 0.16	1 (active)
COC(=O)c1ccc(C=NN=C2C(=O)Nc3ccccc32)cc1	0.968 ± 0.069	1.05 ± 0.09	0.995 ± 0.028	0.527 ± 0.028	1.09 ± 0.053	1.13 ± 0.11	0.998 (active)
